Assay results: the supplement of paper PMC10127200
Counter-ions that a name gives are not always drawn.

Assays:
Experiment in all cases: Euclidean distance of Cell Painting phenotypic profile (signed KS, 77 features) to DMSO centroid (dimensionless distance); 5 or 10 uM (library dependent); higher = stronger phenotypic change vs DMSO (phenoactivity)
Conditions in all cases: 48 h
786-O = system: 786-O
Outline: (§1)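 Phenoactivity is defined as the Euclidean distance from a compound profile to the median vehicle profile. Each profile comprised 77 Harmony features, scored as signed Kolmogorov-Smirnov statistics versus same-plate vehicle wells, then plate-position corrected, correlation-weighted and replicate-averaged at the top dose. Five cancer lines and one healthy fibroblast line were exposed to library compounds for 48 h at 10 or 5 uM (0.1% DMSO final).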

A549 = system: A549
Outline: as §1

DU145 = system: DU145
Outline: as §1

FB = system: FB
Outline: as §1

HEPG2 = system: HEPG2
Outline: as §1

OVCAR4 = system: OVCAR4
Outline: as §1

Row | Structure (SMILES) | Euclidean distance (786-O) | Euclidean distance (A549) | Euclidean distance (DU145) | Euclidean distance (FB) | Euclidean distance (HEPG2) | Euclidean distance (OVCAR4)
1 | Cn1nc(C(C)(C)C)cc1C(=O)N[C@@H](Cc1cccc(Cl)c1)C(=O)NCC#N [Cathepsin Inhibitor 1] | 1.97 | 2.28 | 2.22 | 1.9 | 1.43 | 1.92
2 | C=C1/C(=C\C=C2/CCC[C@]3(C)[C@@H]([C@H](C)/C=C/[C@H](C)C(C)C)CC[C@@H]23)C[C@@H](O)C[C@@H]1O [Doxercalciferol] | 2.73 | 1.49 | 6.05 | 1.9 | 2.03 | 1.73
3 | CC(C)NCC(O)COc1ccc(COCCOC(C)C)cc1 (stereo not drawn) [Bisoprolol fumarate] | 0.611 | 0.836 | 0.523 | 0.91 | 0.467 | 1.36
4 | c1ccc2[nH]c(-c3cscn3)nc2c1 [Thiabendazole] | 1.16 | 0.753 | 1.31 | 1.1 | 1.93 | 0.914
5 | CCCCCCCCCCC[C@@H](C[C@@H]1OC(=O)[C@H]1CCCCCC)OC(=O)[C@H](CC(C)C)NC=O [Orlistat] | 1.47 | 1.11 | 0.901 | 1.42 | 1.12 | 0.935
6 | O=C(NCc1ccncc1)C12CC3CC(C1)CC(c1ccc(Cl)cc1)(C3)C2 | 1.47 | 1.24 | 1.1 | 0.743 | 0.955 | 0.981
7 | O=C(O)c1ccccn1 [Picolinic acid (PCL 016)] | 0.642 | 0.409 | 2.15 | 0.847 | 0.761 | 0.799
8 | C#C[C@]1(O)CC[C@H]2[C@@H]3CCc4cc(OC)ccc4[C@H]3CC[C@@]21C [Mestranol] | 1.12 | 0.814 | 0.785 | 1.26 | 0.905 | 1.38
9 | COc1cc2nccc(Oc3ccc(NC(=O)Nc4cc(C)on4)c(Cl)c3)c2cc1OC [Tivozanib (AV-951)] | 2.03 | 2.81 | 1.83 | 2.67 | 2.21 | 2.39
10 | O=C(CCCCCN1C(=O)c2cccc3cccc(c23)C1=O)NO [Scriptaid] | 3.19 | 3.02 | 2.28 | 3.75 | 2.92 | 3.33
11 | CCC[C@@H]1C[C@@H](C(=O)N[C@@H]([C@H]2O[C@H](SC)[C@H](OP(=O)(O)O)[C@@H](O)[C@H]2O)[C@H](C)Cl)N(C)C1 [Clindamycin Phosphate] | 1.64 | 0.653 | 0.924 | 0.907 | 0.808 | 1.38
12 | c1cn2cc(-c3ccc4cn[nH]c4c3)nc(Nc3ccc(N4CCOCC4)cc3)c2n1 [Entospletinib (GS-9973)] | 2.51 | 2.15 | 2.1 | 0.923 | 0.994 | 1.42
13 | CCCCN(Cc1ccc(C(=O)NO)cc1)C(=O)Nc1ccccc1 [Nexturastat A] | 1.18 | 1.83 | 2.03 | 3.14 | 1.55 | 2.05
14 | CCC[C@H](NC(=O)/C(C#N)=C/c1cccc(Br)n1)c1ccccc1 [Degrasyn (WP1130)] | 5.15 | 4.08 | 4.95 | 2.59 | 1.66 | 4.93
15 | C=CC(=O)Nc1cccc(Sc2nc(Nc3ccc(N4CCN(C)CC4)cc3)ncc2Cl)c1 | 2.96 | 3.04 | 2.04 | 3.82 | 3.02 | 2.64
16 | COc1cc(-c2ncn(/C=C\C(=O)OC(C)C)n2)cc(C(F)(F)F)c1 | 3.51 | 3.05 | 3.45 | 3.74 | 2.56 | 4.53
17 | O=c1[nH]cnc2c1ncn2[C@@H]1O[C@H](CO)[C@@H](O)[C@H]1O [Inosine] | 1.3 | 0.799 | 0.639 | 0.936 | 0.417 | 1.3
18 | O=S(=O)(c1ccccc1)N(CC(F)(F)F)c1ccc(C(O)(C(F)(F)F)C(F)(F)F)cc1 | 1.13 | 1.85 | 1.07 | 1.62 | 2.12 | 1.43
19 | C[C@]12CC[C@@H]3c4ccc(OC(=O)c5ccccc5)cc4CC[C@H]3[C@@H]1CC[C@@H]2O [Estradiol Benzoate] | 0.619 | 0.854 | 0.933 | 1.35 | 0.557 | 1.01
20 | O=C(NC[C@H]1CN(c2ccc(N3CCOCC3=O)cc2)C(=O)O1)c1ccc(Cl)s1 [Rivaroxaban] | 1.33 | 1.15 | 0.946 | 0.949 | 0.52 | 1.51
21 | CC(C)Oc1ccc2c(=O)c(-c3ccccc3)coc2c1 [Ipriflavone (Osteofix)] | 1.22 | 1.44 | 1.15 | 1.17 | 0.723 | 2.28
22 | O=C(O)C1=CO[C@@H](O[C@@H]2O[C@H](CO)[C@@H](O)[C@H](O)[C@H]2O)[C@@H]2C(CO)=CC[C@H]12 [Geniposidic acid] | 0.817 | 0.758 | 0.684 | 0.819 | 0.985 | 0.756
23 | c1ccc(-c2[nH]ncc2-c2ccnc3ccccc23)nc1 | 0.643 | 0.916 | 0.92 | 1.27 | 1.24 | 0.931
24 | C/C=C\c1ccc(OC)cc1 [cis-Anethole] | 0.571 | 0.784 | 0.864 | 0.765 | 0.671 | 1.2

Row | Structure (SMILES) | Euclidean distance (786-O) | Euclidean distance (A549) | Euclidean distance (DU145) | Euclidean distance (FB) | Euclidean distance (HEPG2) | Euclidean distance (OVCAR4)
25 | Cc1cc(C)nc(NS(=O)(=O)c2ccc(N)cc2)n1 [Sulfamethazine Sodium Salt] | 0.877 | 0.792 | 0.732 | 0.878 | 0.494 | 1.38
26 | CC1(C)[C@@H](O[C@H]2O[C@H](C(=O)O)[C@@H](O)[C@H](O)[C@H]2O[C@@H]2O[C@H](C(=O)O)[C@@H](O)[C@H](O)[C@H]2O)CC[C@]2(C)[C@H]3C(=O)C=C4[C@@H]5C[C@@](C)(C(=O)O)CC[C@]5(C)CC[C@@]4(C)[C@]3(C)CC[C@@H]12 [Diammonium Glycyrrhizinate] | 1.05 | 1.68 | 1.1 | 0.929 | 0.457 | 1.73
27 | COc1cc2c(cc1Cc1cccc(Cl)c1F)c(=O)c(C(=O)O)cn2[C@H](CO)C(C)C [Elvitegravir (GS-9137. JTK-303)] | 1.44 | 2.36 | 1.33 | 0.872 | 0.582 | 1.76
28 | O=C1NCCc2[nH]c(-c3ccncc3)cc21 | 3.08 | 0.97 | 1.24 | 3.06 | 2.81 | 3.15
29 | Nc1nc(N)c(N=O)c(OCC2CCCCC2)n1 | 1.11 | 1.58 | 0.998 | 1.01 | 0.792 | 1.38
30 | Nc1cc(C(Cl)=C(Cl)Cl)c(S(N)(=O)=O)cc1S(N)(=O)=O [Clorsulon] | 1.15 | 0.636 | 0.797 | 0.676 | 0.743 | 1.18
31 | COc1cc(NS(=O)(=O)c2ccc(N)cc2)nc(OC)n1 [SulfadiMethoxine sodium] | 1.05 | 0.781 | 0.776 | 1.03 | 0.428 | 0.631
32 | CCOC(N)=O [Urethane] | 1.2 | 0.492 | 0.675 | 0.718 | 0.46 | 1.46
33 | O=C1c2c(O)cccc2Cc2cccc(O)c21 [Dithranol] | 2.26 | 0.754 | 1.2 | 2.24 | 0.979 | 2.04
34 | N#Cc1cc(NC(=O)C(=O)O)c(Cl)c(NC(=O)C(=O)O)c1 [Lodoxamide Tromethamine] | 1.61 | 1.34 | 0.792 | 1.06 | 0.894 | 1.01
35 | c1ccc(CC2=NCCN2)cc1 [Tolazoline HCl] | 0.97 | 1.05 | 0.877 | 0.718 | 0.734 | 1.42
36 | Cn1cc(C2=C(c3cn(CCCSC(=N)N)c4ccccc34)C(=O)NC2=O)c2ccccc21 [Ro 31-8220 Mesylate] | 2.7 | 3.02 | 2.58 | 2.92 | 3.24 | 2.82
37 | Cc1ccc(S(=O)(=O)c2ccc([N+](=O)[O-])o2)cc1 | 6.48 | 1.74 | 3.22 | 5.11 | 1.81 | 6.14
38 | COc1ccc2cccc(CCNC(C)=O)c2c1 [Agomelatine] | 0.998 | 0.774 | 0.825 | 0.747 | 0.603 | 0.58
39 | CCCCNc1cc(C(=O)O)cc(S(N)(=O)=O)c1Oc1ccccc1 [Bumetanide] | 1.24 | 1.15 | 1.04 | 1.5 | 1.38 | 1.64
40 | O=C(CSc1nc2c(c(=O)n1-c1ccccc1)SCC2)Nc1ccc(-c2ccccc2)cn1 | 1.36 | 1.81 | 1.11 | 0.832 | 1.42 | 0.588
41 | CNc1ncc(-c2ccc3c(=O)c(C(=O)O)cn(C4CC4)c3c2C)cc1C [Ozenoxacin] | 1.31 | 0.846 | 0.593 | 1.13 | 1.01 | 0.85
42 | Oc1cc(O)cc(/C=C/c2ccc(O)c(O)c2)c1 [Piceatannol] | 0.759 | 1.05 | 0.992 | 1.3 | 2.04 | 0.83
43 | CCOCC(O)COc1ccc(NC(=O)CC[S+](C)C)cc1 (stereo not drawn) [Suplatast Tosylate] | 1.48 | 1.01 | 1.47 | 1.14 | 0.648 | 1.13
44 | CC(C)NC[C@@H](C(=O)N1CCN(c2ncnc3c2[C@H](C)C[C@H]3O)CC1)c1ccc(Cl)cc1 | 2.01 | 1.92 | 1.44 | 2.24 | 1.1 | 1.13
45 | CN(C)CCCN1c2ccccc2CCc2ccccc21 [Imipramine HCl] | 1.05 | 0.896 | 1.15 | 1.55 | 1.13 | 1.33
46 | Nc1ccc(C(=O)Nc2cccc(-c3nc(N4CCOCC4)c4oc5ncccc5c4n3)c2)cn1 | 4.09 | 5.02 | 4.16 | 1.63 | 3.45 | 2.25
47 | CCC(C)n1ncn(-c2ccc(N3CCN(c4ccc(OCC5COC(Cn6cncn6)(c6ccc(Cl)cc6Cl)O5)cc4)CC3)cc2)c1=O (stereo not drawn) [Itraconazole] | 4.09 | 2.48 | 1.52 | 1.53 | 1.02 | 1
48 | COc1cc(O)c2c(c1)oc(=O)c1c3cc(O)c(O)cc3oc21 [Wedelolactone] | 1.08 | 1.94 | 1.02 | 2.37 | 2.5 | 2.37
